Reference: publication PMC4552634, “A New Set of Chemical Starting Points with Plasmodium falciparum Transmission-Blocking Potential for Antimalarial Drug Discovery” (PLoS ONE, 2015)
The whole screen tested about 13,000 compounds, of which about 3,200 (25%) showed an effect of 50% or more. The list shows a part of the results.

test system: P. falciparum stage V gametocytes; set-up: BacTiter-Glo ATP luminescence viability of purified stage V gametocytes in 384-well plates, per cent inhibition versus DMSO; conditions: 48 h, 5 µM; inhibitor

In order of rising “% Inhibition” value:
1. CNC(=O)C1Cc2c([nH]c3cc(Cl)ccc23)C2(CCN(CCc3ccccc3)CC2)N1 (centres unmarked) [TCMDC-141299]  -88.09%
2. COc1ccc2nccc([C@@H](O)CN3CCC(NCc4nc5ccc(F)cc5[nH]4)CC3)c2c1 [TCMDC-140651]  -60.2%
3. O=C(/C=C/c1ccc(Cl)c(Cl)c1)NCCCCCN1CCC(NC(=O)Nc2ccc(F)c(Cl)c2)CC1 [TCMDC-135720]  -54.39%
4. COc1ccc2nccc([C@@H](O)CN3CCC(NCc4nc5c(F)cc(F)cc5[nH]4)CC3)c2c1 [TCMDC-140664]  -52.05%
5. COc1ccc(CC2(CO)CCN(Cc3ccc(O)c(Cl)c3)CC2)cc1 [TCMDC-124684]  -47.93%
6. O=C(Nc1ccc2nc(-c3ccc4nc(NC(=O)C5CCCCC5)sc4c3)[nH]c2c1)C1CCCCC1 [TCMDC-125768]  -44.12%
7. O=C(NC1CCN(CCCc2ccccc2)CC1)c1ccc(-c2cccc(C(F)(F)F)c2)s1 [TCMDC-134323]  -38.84%
8. CCCN1CCC2(CC1)NC(C(=O)NCCC(C)C)Cc1c2[nH]c2cc(Cl)ccc12 (centres unmarked) [TCMDC-141295]  -32.44%
9. O=C(c1ccc(-c2ccc(-c3nc4cc(C(F)(F)F)ccc4[nH]3)s2)cc1)N1CCCCC1CN1CCC(O)C1 (centres unmarked) [TCMDC-132342]  -28.43%
10. Cn1cncc1C(=O)Nc1cccc(-c2ccc(-c3nc4ccc(F)cc4[nH]3)cc2)c1 [TCMDC-137059]  -26.92%
11. Cn1cncc1C(=O)Nc1ccc(-c2cccc(-c3nc4ccc(C(F)(F)F)cc4[nH]3)c2)cc1 [TCMDC-137062]  -23.24%
12. Cn1cncc1C(=O)Nc1cccc(-c2ccc(-c3nc4ccc(C(F)(F)F)cc4[nH]3)cc2)c1 [TCMDC-137064]  -23.15%
13. O=c1cnc2ccc(F)cc2n1CCN1CCC(NCc2cc(-c3ccccc3)cs2)CC1 [TCMDC-135134]  -21.73%
14. COc1cc(F)c2ncc(F)c([C@@H](O)CN3CCC(NCc4cc5c(cn4)OCCO5)CC3)c2c1 [TCMDC-135378]  -21.41%
15. Cc1cccc2[nH]c(-c3ccc(-c4cccc(NC(=O)c5cncn5C)c4)cc3)nc12 [TCMDC-137057]  -16.54%
16. COc1ccc2nccc([C@@H](O)CN3CCC(NCc4cc5c(F)ccc(F)c5[nH]4)CC3)c2c1 [TCMDC-140739]  -16.25%
17. CC(C)Oc1cc2c(cc1NS(=O)(=O)c1ccc(-c3ccc(Cl)cc3)cc1F)CCN(C)CC2 [TCMDC-141589]  -14.09%
18. Cc1cccc2[nH]c(-c3cccc(-c4cccc(NC(=O)c5cn(C)c(=O)n5C)c4)c3)nc12 [TCMDC-137137]  -10.73%
19. Cc1[nH]nc2ccc(-c3cc(OC[C@@H](N)Cc4ccccc4)cnc3-c3ccccc3OCc3cccc(F)c3)cc12 [TCMDC-136224]  -9.479%
20. Cc1csc(-c2ncc(OC[C@@H](N)Cc3ccccc3)cc2-c2ccc3n[nH]c(C)c3c2)c1 [TCMDC-136087]  -8.857%
21. COc1cc(F)c2nccc([C@@H](O)CN3CCC(NCc4nc5c(F)cccc5[nH]4)CC3)c2c1 [TCMDC-140970]  -8.506%
22. Cn1cncc1C(=O)Nc1cccc(-c2csc(-c3nc4ccccc4[nH]3)c2)c1 [TCMDC-132396]  -5.264%
23. CCOC(=O)c1[nH]c(-c2cc(Cl)nc(Cl)c2)nc1NC(=S)NCCCN1CCOCC1 [TCMDC-138898]  -1.969%
24. O=C(N[C@@H](Cc1ccccc1)[C@H](O)CNC1CCc2ccccc2C1)c1cc(C2CCCC2)cc(N2CCCC2=O)c1 (some centres unmarked) [TCMDC-134647]  -1.727%
25. COc1ccc([N+](=O)[O-])cc1N(Cc1ccccc1-c1ccccc1)S(=O)(=O)c1ccc(C(F)(F)F)cc1 [TCMDC-141595]  -1.284%
26. O=C(NCc1ccccc1F)c1ccc(N2CCC(NCc3cccc(-n4cccn4)c3)CC2)cc1 [TCMDC-124670]  2.936%
27. COc1ccc2nccc([C@@H](O)CN3CCC(NCc4ccc5c(c4)NC(=O)CS5)CC3)c2c1 [TCMDC-141058]  3.469%
28. CC(C)c1cccc(OCC2CCN(c3ncc(C(=O)Nc4ccccc4)cc3Cl)CC2)c1 [TCMDC-134262]  5.5%
29. COc1ccc(Nc2nccc(-c3cccc(NC(=O)c4cc5cc(F)ccc5[nH]4)c3)n2)cc1 [TCMDC-133307]  7.51%
30. COc1ccc2nccc([C@@H](O)CN3CCC(NCc4cc5ccc(C#N)cc5[nH]4)CC3)c2c1 [TCMDC-140696]  8.806%
31. CCCCNC(=O)[C@H](CC1CCCCC1)NC(=O)c1ccc(O)c(-c2ccc(OC)cc2)c1 [TCMDC-140803]  9.095%
32. Fc1cccc(COc2ccc(Nc3ncnc4cc(/C=C/[C@@H]5CCCN5)sc34)cc2Cl)c1 [TCMDC-134401]  10.77%
33. COc1ccc2nccc([C@@H](O)CN3CCC(NCc4cc5cccc(O)c5c(=O)[nH]4)CC3)c2c1 [TCMDC-141223]  13.37%
34. COc1ccc2nccc([C@@H](O)CN3CCC(NCc4cc5cc([N+](=O)[O-])ccc5[nH]4)CC3)c2c1 [TCMDC-140693]  14.13%
35. COc1ccc2nccc([C@@H](O)CN3CCC(NCc4cc5ccccc5[nH]c4=O)CC3)c2c1 [TCMDC-140759]  15.99%
36. O=C(NC1CC1)c1cnc(N2CCC(c3ccccc3)CC2)c(Cl)c1 [TCMDC-134605]  18.88%
37. CO/N=C(\C)c1ccc2c(c1)CCN(CCC1CCC(NC(=O)c3cccc(-c4noc(C)n4)c3)CC1)CC2 (centres unmarked) [TCMDC-139923]  19.53%
38. COc1ccc2nccc([C@@H](O)CN3CCC(NCc4ccc5c(c4)NC(=O)CO5)CC3)c2c1 [TCMDC-140793]  20.76%
39. COc1ccccc1C(=O)Nc1ccc(Nc2nc(C)cc(N3CCOCC3)n2)cc1 [TCMDC-124706]  21.35%
40. COc1ccc2nccc([C@@H](O)CN3CCC(NCc4cc5ccccc5[nH]4)CC3)c2c1 [TCMDC-140520]  22.46%
41. COc1ccc(-c2cc(C(=O)N[C@@H](CC3CCCCC3)C(=O)NCCN3CCCCC3)ccc2O)cc1 [TCMDC-140805]  23%
42. Cn1cncc1C(=O)Nc1cccc(-c2cccc(-c3nc4ccccc4[nH]3)c2)c1 [TCMDC-137054]  26.78%
43. Cn1cncc1C(=O)Nc1ccc(-c2cccc(-c3nc4ccc(F)cc4[nH]3)c2)cc1 [TCMDC-137056]  28.45%
44. COc1ccc2nccc([C@@H](O)CN3CCC(NCc4nc5ccccc5[nH]4)CC3)c2c1 [TCMDC-140550]  32.31%
45. COc1cc(N(Cc2ccccc2C)S(=O)(=O)Cc2ccccc2[N+](=O)[O-])c(OC)cc1Cl [TCMDC-141749]  44.47%
46. COc1ccc2nccc([C@@H](O)CN3CCC(NCc4cc5c(Cl)cccc5[nH]4)CC3)c2c1 [TCMDC-140695]  48.39%
47. Cc1cc(N[C@@H](CC(C)C)C(=O)NCCCOC(C)C)nc(NCCc2ccc(F)cc2)n1 [TCMDC-134868]  54.17%
48. COc1ccc(-c2cc(C(=O)N[C@@H](CC3CCCCC3)C(=O)NCCN3CCCC3)ccc2O)cc1 [TCMDC-140802]  56.09%
49. COc1ccc2nccc([C@@H](O)CN3CCC(NCc4cc5cc(Cl)ccc5[nH]4)CC3)c2c1 [TCMDC-140697]  66.18%
50. COc1ccc2nccc([C@@H](O)CN3CCC(NCc4nc5cc(F)c(F)cc5[nH]4)CC3)c2c1 [TCMDC-140665]  66.97%
51. COc1cc(F)c2nccc([C@@H](O)CN3CCC(NCc4cc5c(cc4F)OCCO5)CC3)c2c1 [TCMDC-141570]  69.54%
52. Cc1cc(N[C@@H](Cc2ccccc2)C(=O)NCCCOC(C)C)nc(NCCc2ccc(F)cc2)n1 [TCMDC-134866]  73.24%
53. COc1ccc2nccc([C@@H](O)CN3CCC(NCc4ccc5c(c4)NC(=O)C(C)S5)CC3)c2c1 (some centres unmarked) [TCMDC-141222]  79.58%
54. Cn1cncc1C(=O)Nc1cccc(-c2cccc(-c3nc4ccc(F)cc4[nH]3)c2)c1 [TCMDC-137058]  82.61%
55. Cc1cccc2[nH]c(-c3cccc(-c4cccc(NC(=O)c5cncn5C)c4)c3)nc12 [TCMDC-137063]  85.59%
56. Cn1cncc1C(=O)Nc1cccc(-c2ccc(-c3nc4ccccc4[nH]3)cc2)c1 [TCMDC-137060]  87.09%
57. Cn1cncc1C(=O)Nc1cccc(-c2cccc(-c3nc4ccc(C(F)(F)F)cc4[nH]3)c2)c1 [TCMDC-137061]  89.86%
58. COc1ccc([N+](=O)[O-])cc1N(Cc1ccccc1-c1ccccc1)S(=O)(=O)c1ccc(C(F)(F)F)cc1[N+](=O)[O-] [TCMDC-141596]  92.47%
59. COc1ccc2nccc([C@@H](O)CN3CCC(NCc4cc5ccc(Cl)cc5[nH]4)CC3)c2c1 [TCMDC-140694]  96.18%
60. COc1ccc2nccc([C@@H](O)CN3CCC(NCc4cc5cc(OC(F)(F)F)ccc5[nH]4)CC3)c2c1 [TCMDC-140692]  96.42%
61. Cc1[nH]nc2ccc(-c3cc(OC[C@@H](N)Cc4ccccc4)cnc3-c3ccc(OCc4cccc(F)c4)cc3)cc12 [TCMDC-136225]  97.54%
62. COc1ccc2nccc([C@@H](O)CN3CCC(NCc4cc5c(Cl)cc(Cl)cc5[nH]4)CC3)c2c1 [TCMDC-140649]  102.2%
